Test results: PubChem BioAssay (NCATS)
Records with an inconclusive call do not appear. Entries that show only a call come without a potency. Activity calls are given as the source filed them. Calls come from the whole dose curve; as a rule, active = well fitted inhibition curve with a large enough effect; inconclusive = small, poorly fitted or top-dose-only effect; inactive = flat fitted curve, though single readings scatter.

What was measured:
Assay in all cases: qHTS profiling for inhibitors of Plasmodium falciparum proliferation (AID 504749); note: nearly all actives have a fitted effect of over 60% in size
Conditions in all cases: P. falciparum in erythrocytes, SYBR Green DNA, 72 h; series mostly up to 28.7 µM
AA1029 = system: AA1029
Summary of the method: (§1)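 Quantitative HTS: compounds pinned into medium, infected erythrocytes added (0.3% parasitemia, 2.5% hematocrit), 72 h culture at 37 C under 5% CO2. Saponin/Triton lysis with SYBR Green I, overnight RT, then fluorescence read.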

AS120 = system: AS120
Summary of the method: as §1

ATS95 = system: ATS95
Summary of the method: as §1

C2A = system: C2A
Summary of the method: as §1

CP185 = system: CP185
Summary of the method: as §1

CP192 = system: CP192
Summary of the method: as §1

CP194 = system: CP194
Summary of the method: as §1

CP201 = system: CP201
Summary of the method: as §1

ATS189 = system: ATS189
Summary of the method: as §1

CP191 = system: CP191
Summary of the method: as §1
Potency is the fitted concentration of half-maximal effect.

Compound	Potency (AA1029)	Potency (AS120)	Potency (ATS95)	Potency (C2A)	Potency (CP185)	Potency (CP192)	Potency (CP194)	Potency (CP201)	Potency (ATS189)	Potency (CP191)
CCC1(c2ccccc2)C(=O)NC(=O)N(C)C1=O (stereo not drawn)	inactive	inactive	inactive	inactive	inactive	inactive	inactive	inactive	–	–
CCOP(=O)(OCC)O/C(=C/Cl)c1ccc(Cl)cc1Cl	inactive	–	inactive	inactive	–	inactive	–	inactive	inactive	inactive
O=c1c2ccccc2[se]n1-c1ccccc1	inactive	–	inactive	inactive	–	inactive	–	inactive	–	–
CC12NC(Cc3ccccc31)c1ccccc12 (stereo not drawn)	11.2 µM (active)	–	–	inactive	–	inactive	–	inactive	–	–
OC(c1ccccc1)(c1ccccc1)C1CN2CCC1CC2 (stereo not drawn)	–	inactive	inactive	inactive	inactive	inactive	inactive	inactive	inactive	–
CNC(C)C(O)c1ccc(O)cc1 (stereo not drawn)	inactive	inactive	inactive	inactive	inactive	inactive	inactive	inactive	inactive	inactive
CN1CCCC(=C(c2cccs2)c2cccs2)C1	–	–	–	inactive	–	inactive	–	inactive	–	inactive
[O]=[Cr](=[O])([OH])[O][Cr](=[O])(=[O])[OH]	inactive	inactive	inactive	inactive	inactive	inactive	inactive	inactive	inactive	inactive
CCC1(c2ccccc2)C(=O)NC(=O)N(C(=O)c2ccccc2)C1=O (stereo not drawn)	inactive	inactive	inactive	inactive	inactive	inactive	inactive	inactive	inactive	–
CC1CCC(C(C)C)C(OC(=O)c2ccccc2N)C1 (stereo not drawn)	inactive	inactive	–	inactive	inactive	inactive	inactive	inactive	–	inactive
O=C1CN=C(c2ccccc2)c2cc(Cl)ccc2N1CC1CC1	inactive	–	inactive	inactive	inactive	inactive	inactive	inactive	inactive	inactive
O=Cc1ccco1	inactive	–	inactive	inactive	inactive	inactive	inactive	inactive	inactive	inactive
CCCCCCCCOC(=O)c1ccccc1C(=O)OCCCCCCCC	inactive	inactive	inactive	inactive	inactive	inactive	inactive	inactive	inactive	inactive
c1ccc(C2(N3CCCC3)CCCCC2)cc1	11.2 µM (active)	11.2 µM (active)	–	inactive	12.6 µM (active)	–	–	–	inactive	11.2 µM (active)
[Cl-].[Cl-].[Hg+2]	–	–	–	–	–	inactive	–	–	–	inactive
F/C(COc1ccc2c(c1)[nH]c1ccccc12)=C1/CN2CCC1CC2	10 µM (active)	4.47 µM (active)	11.2 µM (active)	–	–	–	–	inactive	–	11.2 µM (active)
c1ccc2sc(SNC3CCCCC3)nc2c1	inactive	inactive	inactive	inactive	inactive	inactive	inactive	inactive	inactive	inactive
O=c1[nH]c(=O)n(Cl)c(=O)n1Cl	inactive	inactive	inactive	inactive	inactive	inactive	inactive	inactive	inactive	inactive
CNC(=O)Oc1ccccc1C(=O)Nc1ccccc1	–	–	–	inactive	inactive	inactive	–	inactive	–	–
